According to PubChem BioAssay (NCATS):
Values joined by “and” are separate entries in the source; they are usually repeats but may differ in a detail not shown here. Identical values can stand only once. Inconclusive results are not listed. Active and inactive are the calls of the source. Unless noted, calls follow the shape of the dose curve; as a rule, active = well fitted curve in the direction sought with a large enough effect; inconclusive = small, poorly fitted or top-dose-only effect, or another doubt; inactive = no such curve, though single readings can be large; an effect the other way counts as inactive or inconclusive.

Legend:
[1] = Cell Viability - HUV-EC-C (AID 542);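 also: cells exposed to compound for 40 hours; % is scaled to controls: 0 for no effect and ±100 for the full control effect; nearly all actives have a fitted effect of over 35% in size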
Procedure, shortened: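 Decrease in cellular ATP, quantified by luciferase luminescence, reflects toxicity in normal human vascular endothelial HUV-EC-C cells given compound for 40 hr in complete culture medium. Values are AC50s from concentration-response curves.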

[2] = Cellular Toxicity (caspase-3) HepG2 (AID 654);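 also: cells exposed to compound for 16 hours before reading; 0% = DMSO alone and 100% = caspase signal from 100 µM tamoxifen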
Procedure, shortened: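 qHTS, HepG2, 1500 cells/well, complete medium; cpd 16 h 37 °C; Caspase-Glo 3/7, 20 min RT; lum. Norm: DMSO vs 100 uM tamoxifen; AC50 Hill fit.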

[3] = Cellular Toxicity (caspase-3) MRC-5 (AID 659);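 also: 0% = DMSO basal and 100% = 10 µM staurosporine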
Procedure, shortened: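 Concentration-dependent caspase 3/7 activation is measured in human normal lung fibroblasts (MRC-5) following 16-hour treatment. AC50 values come from standard Hill-equation modeling of luminescence normalized to DMSO and 10 uM staurosporine.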

[4] = Cellular Toxicity (caspase-3) Mesangial (AID 660);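 also: combined caspase 3 and 7 activity read by Caspase-Glo luminescence; cells exposed to compound for 16 h before the caspase read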
Procedure, shortened: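 Concentration-response qHTS: compound-induced rise in caspase 3/7 luminescence in human mesangial cells after 16 h, normalized to DMSO and 100 uM tamoxifen controls.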

[5] = Cellular Toxicity (caspase-3) Hek293 (AID 664); conditions: HEK293 caspase-3 activation, DMSO = 0%, 100 µM tamoxifen = 100%; at 92.2 µM (top of the series);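 also: cells exposed to compound for 16 h at 37 °C before readout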
Procedure, shortened: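 Activation of caspase-3/7 is measured as increased luminescence from cleaved peptide-aminoluciferin substrate in HEK293 cells treated 16 hours at 37 °C. AC50 values come from Hill-equation fits of concentration-response data.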

[6] = Cellular Toxicity (caspase-3) NIH 3T3 (AID 666);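 also: caspase signal read after 16 h compound exposure; 0% = DMSO basal and 100% = 100 µM tamoxifen stimulation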
Procedure, shortened: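 Concentration-response qHTS in NIH 3T3 mouse fibroblasts scores caspase-3/7 activation as rising luminescence after 16 hr compound exposure. Signals are scaled between DMSO-only and 100 uM tamoxifen.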

[7] = MultiTox-Fluor Cytotoxicity Assay - LYMP1-002 - Live Cells (AID 955);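 also: cells exposed to compound for 16 hours; % is scaled to controls: 0 for no effect and ±100 for the full control effect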
Procedure, shortened: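 Cytotoxicity in the human lymphoblastoid line LYMP1-002 is measured as loss of live-cell protease activity after 16 h treatment in complete culture medium. AC50 is derived from Hill-equation fits of qHTS concentration-response data.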

[8] = Cell Viability - LYMP2-004 (AID 966);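 also: plate controls were DMSO only for no effect and tetraoctylammonium bromide control for full effect; nearly all actives have a fitted effect of over 65% in size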
Procedure, shortened: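 Acute toxicity is scored as a concentration-dependent drop in intracellular ATP, quantified by luciferase luminescence, in human lymphoblastoid cells exposed to compound for 24 hr. AC50 derives from Hill-equation modelling.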

[9] = Cell Viability - LYMP2-009 (AID 968);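 also: cells exposed to compound for 24 h at 37 °C; 0% = DMSO alone and the full-kill end = tetraoctylammonium bromide at 92 µM; nearly all actives have a fitted effect of over 55% in size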
[10] = Cell Viability - LYMP2-011 (AID 969);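 also: 0% = DMSO only and full inhibition = 92 µM tetraoctylammonium bromide; nearly all actives have a fitted effect of over 60% in size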
Procedure, shortened: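 Acute toxicity is scored as a concentration-dependent drop in intracellular ATP of a human lymphoblastoid line after 24 hr treatment. Values are AC50s modeled with the Hill equation.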

[11] = Cell Viability - LYMP2-017 (AID 972);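 also: cells exposed to compound for 24 hours at 37 °C; % is scaled to controls: 0 for no effect and ±100 for the full control effect; nearly all actives have a fitted effect of over 55% in size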
Procedure, shortened: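 Steps: plate 2500 lymphoblastoid cells per well; incubate 5 hr at 37 C; add compound across a concentration series and incubate 24 hr at 37 C; add CellTiter-Glo and read luminescence after 30 min at room temperature; fit Hill curves for AC50.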

[12] = Cell Viability - LYMP2-025 (AID 976);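 also: cells exposed to compound for 24 h at 37 °C; plate controls were DMSO only for no effect and tetraoctylammonium bromide control for full effect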
Procedure, shortened: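 In qHTS format, LYMP2-025 lymphoblastoid cells in complete culture medium received compound for 24 hr; ATP-based CellTiter-Glo signal gave viability, with AC50 derived by Hill equation.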

[13] = Cell Viability - LYMP2-026 (AID 989);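 also: cells exposed to compound for 24 h at 37 °C; % is scaled to controls: 0 for no effect and ±100 for the full control effect; nearly all actives have a fitted effect of over 50% in size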
Procedure, shortened: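 Concentration-dependent loss of intracellular ATP in human lymphoblastoid cells after 24 hr at 37 C, quantified by luciferase luminescence. AC50 derived from standard Hill equation.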

[14] = qHTS assay for small molecule activators of the p53 signaling pathway (AID 651743; active = well fitted activation curve with a large enough effect in the signal ratio, not every such curve was filed as active; the % refers to the signal ratio; also: % of control where 0% means no effect); conditions: HCT-116 p53RE-bla, beta-lactamase FRET ratio, 16 h; activation: hits give high values
Procedure, shortened: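 Screen for p53 pathway agonists uses stably transfected p53RE-bla HCT-116 cells, 4,000 per well, treated 16 h at 37 C with compounds in DMSO.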

[15] = qHTS assay for small molecule disruptors of the mitochondrial membrane potential - 1 hr assay (AID 651754; calls by dose curve; also: % is scaled to controls: 0 for no effect and ±100 for the full control effect; nearly all actives have a fitted effect of over 35% in size)
Procedure, shortened: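 Steps: seed HepG2 cells and let attach overnight; pin-transfer compound or vehicle; incubate 1 hr at 37C; add Mito-MPS dye for 30 min; read two-channel fluorescence for monomer and aggregate forms.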

[16] = target: Nuclear receptor ROR-gamma (Homo sapiens) (UniProt P51449); experiment: qHTS assay for small molecule antagonists of the retinoid-related orphan receptor gamma (ROR-gamma) signaling pathway (AID 651802);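 also: CHO cells with doxycycline-induced ROR-gamma expression; luciferase reporter luminescence driven by ROR response element; % is scaled to controls: 0 for no effect and ±100 for the full control effect; nearly all actives have a fitted effect of over 60% in size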
Procedure, shortened: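 Antagonism is scored as a fall in luminescence from a RORE-luciferase reporter in CHO cells expressing ROR under a TET-inducible promoter, measured 16hr after doxycycline induction in the presence of compound.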

[17] = qHTS assay for small molecule agonists of the antioxidant response element (ARE) signaling pathway measured by Nrf2-dependant transcriptional activity (AID 720636; active = well fitted curve in the direction sought with a large enough effect in the repeat runs; an effect the other way counts as inactive or inconclusive;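 also: HepG2 cells with an ARE-driven luciferase reporter; % of control where 0% means no effect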)
Procedure, shortened: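 Attachment 6 hr at 37 C, then compound versus DMSO vehicle for 16 hr in ARE-luc HepG2 cells (1% dialyzed FBS); luminescence recorded 30 min after ONE-Glo addition at room temperature.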

[18] = target: Vitamin D3 receptor (Homo sapiens) (UniProt P11473); experiment: qHTS assay for small molecule agonists of vitamin D receptor signaling (AID 588543; calls by dose curve;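 also: 0% = DMSO basal and 100% = reference agonist control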)
Procedure, shortened: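 Reporter cells (HEK293T, VDR-UAS-bla) were seeded in medium with 2% charcoal-stripped serum and incubated 5 h, then compounds in concentration series were added for 16 h at 37 °C. Stimulation was scaled between DMSO basal and 50 nM 1α,25-dihydroxyvitamin D3.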

[19] = qHTS assay for small molecule agonists of the antioxidant response element (ARE) signaling pathway measured by Nrf2-dependant transcriptional activity - cell viability counter screen (AID 720653; active = well fitted curve in the direction sought with a large enough effect in the repeat runs; an effect the other way counts as inactive or inconclusive; also: % is scaled to controls: 0 for no effect and ±100 for the full control effect); conditions: ARE-bla HepG2 viability, CellTiter-Glo ATP luminescence, 16 h; hits give low values
Procedure, shortened: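 Cytotoxicity counter screen: intracellular ATP quantified by CellTiter-Glo luminescence in the same ARE-bla HepG2 plates, after 16 h compound exposure and a 2 h beta-lactamase substrate step.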

[20] = Cell Viability - LYMP1-003 - Assay at 40 hr (AID 964); also: % is scaled to controls: 0 for no effect and ±100 for the full control effect; nearly all actives have a fitted effect of over 60% in size
Procedure, shortened: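 This qHTS cytotoxicity screen treats human lymphoblastoid cells (LYMP1-003) with compounds for 40 hr and quantifies cellular ATP via luciferase luminescence.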

Sequence of Nuclear receptor ROR-gamma (Homo sapiens) (P51449 whole entry, looked up): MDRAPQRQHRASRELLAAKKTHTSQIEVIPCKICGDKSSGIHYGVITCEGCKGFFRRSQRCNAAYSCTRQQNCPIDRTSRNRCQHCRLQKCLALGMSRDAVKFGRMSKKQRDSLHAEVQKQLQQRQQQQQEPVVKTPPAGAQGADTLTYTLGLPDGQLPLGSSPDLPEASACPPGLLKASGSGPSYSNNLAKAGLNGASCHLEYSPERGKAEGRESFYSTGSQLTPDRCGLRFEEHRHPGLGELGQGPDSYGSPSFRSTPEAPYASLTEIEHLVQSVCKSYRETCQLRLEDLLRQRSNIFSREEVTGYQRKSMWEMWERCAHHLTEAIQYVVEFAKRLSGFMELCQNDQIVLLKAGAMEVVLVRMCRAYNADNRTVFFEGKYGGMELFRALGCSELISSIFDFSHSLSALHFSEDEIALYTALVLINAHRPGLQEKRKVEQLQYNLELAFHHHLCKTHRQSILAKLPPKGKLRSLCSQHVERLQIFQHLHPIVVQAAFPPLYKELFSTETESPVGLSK
Sequence of Vitamin D3 receptor (Homo sapiens) (P11473 whole entry, looked up): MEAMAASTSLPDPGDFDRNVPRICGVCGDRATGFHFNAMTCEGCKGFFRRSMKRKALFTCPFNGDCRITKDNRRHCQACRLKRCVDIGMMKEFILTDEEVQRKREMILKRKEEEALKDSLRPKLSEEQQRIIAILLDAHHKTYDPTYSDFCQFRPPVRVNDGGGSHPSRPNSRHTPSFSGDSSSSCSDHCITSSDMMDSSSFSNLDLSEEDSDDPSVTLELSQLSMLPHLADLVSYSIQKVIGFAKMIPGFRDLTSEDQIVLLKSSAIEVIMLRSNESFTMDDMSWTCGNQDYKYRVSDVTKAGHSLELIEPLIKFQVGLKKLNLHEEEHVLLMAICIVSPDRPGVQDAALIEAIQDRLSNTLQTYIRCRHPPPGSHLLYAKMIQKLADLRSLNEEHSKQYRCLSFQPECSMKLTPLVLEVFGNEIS

BrCCc1ccccc1
inactive: Potency [1] | outcome [2] | outcome [3] | outcome [4] | caspase-3 activation [5] 0.126% | Potency [6] | outcome [7] | Potency [8] | Potency [9] | Potency [10] | Potency [11] | Potency [12] | Potency [13] | activation [14] -5.87% | Potency [15] | Potency [16] | Potency [17]

C=CC(=O)OCC(CC)CCCC (centres undefined)
inactive: Potency [1] | outcome [2] | outcome [3] | outcome [4] | caspase-3 activation [5] 2.19% | Potency [6] | outcome [7] | Potency [8] | Potency [9] | Potency [10] | Potency [11] | Potency [13] | outcome [18] | activation [14] 0.81% and 5.58% | Potency [15] | Potency [16] | Potency [17] | max response [19] -8.13% and 5.16%

CN(C)c1ccccc1
inactive: Potency [1] | outcome [2] | outcome [3] | outcome [4] | caspase-3 activation [5] -0.669% | outcome [7] | Potency [20] | Potency [8] | Potency [11] | Potency [12] | Potency [13] | outcome [18] | activation [14] -3.2% | Potency [15] | Potency [17] | max response [19] 12.1%

CC(C#N)CCC#N (centres undefined)
inactive: Potency [1] | outcome [2] | outcome [3] | caspase-3 activation [5] 0.584% | Potency [20] | Potency [8] | Potency [9] | Potency [11] | Potency [12] | Potency [13] | outcome [18] | activation [14] -0.507% | Potency [16] | Potency [17] | max response [19] 0.528%

c1ccc(C2CO2)cc1 (centres undefined)
inactive: Potency [1] | outcome [2] | outcome [3] | outcome [4] | caspase-3 activation [5] -0.153% | Potency [6] | outcome [7] | Potency [20] | Potency [9] | Potency [12] | Potency [13] | outcome [18] | activation [14] -1.82% | Potency [15] | Potency [16] | Potency [17] | max response [19] -5.33%

Clc1ccccc1
inactive: Potency [1] | outcome [2] | outcome [3] | outcome [4] | caspase-3 activation [5] 0.224% | Potency [6] | outcome [7] | Potency [20] | Potency [8] | Potency [9] | Potency [11] | Potency [12] | Potency [13] | outcome [18] | Potency [15] | Potency [16] | Potency [17] | max response [19] -18.9%

Clc1ccc(C(Cl)(Cl)Cl)cc1Cl
inactive: Potency [1] | outcome [2] | outcome [3] | outcome [4] | Potency [6] | outcome [7] | Potency [20] | Potency [8] | Potency [10] | Potency [11] | Potency [13] | outcome [18] | activation [14] 0.791% | Potency [15] | Potency [16] | Potency [17] | max response [19] -18%

Clc1ccc(Cl)c(Cl)c1
inactive: Potency [1] | outcome [3] | outcome [4] | Potency [6] | outcome [7] | Potency [20] | Potency [10] | Potency [11] | Potency [12] | Potency [13] | outcome [18] | activation [14] -3.13% and -3.99% | Potency [15] | Potency [16] | Potency [17] | max response [19] 4.11% and 3.77%
